Experimental data reported in ChEMBL document CHEMBL3988442, “University of Dundee, Small-Polar-MMV Screening Library” (2021).
For some assays here: Potency and affinity values are given separately.

Legend:
Design in all cases: scale not given: direction of the effect not stated beside the values
[1] = biological target: Protein translocase subunit SecA (Escherichia coli (strain K12)) (UniProt P10408); assay: Assay to Identify E. coli SecA ATPase Inhibitors; format: functional; conditions: 30 µM
[2] = biological target: T1, Ubiquitin-activating enzyme e1, putative (Leishmania donovani (strain BPK282A1)) (UniProt E9BSI1); assay: Leishmania donovani Ubiquitin Activating Enzyme (LdE1); format: functional; conditions: 30 µM
T1 sequence (whole entry): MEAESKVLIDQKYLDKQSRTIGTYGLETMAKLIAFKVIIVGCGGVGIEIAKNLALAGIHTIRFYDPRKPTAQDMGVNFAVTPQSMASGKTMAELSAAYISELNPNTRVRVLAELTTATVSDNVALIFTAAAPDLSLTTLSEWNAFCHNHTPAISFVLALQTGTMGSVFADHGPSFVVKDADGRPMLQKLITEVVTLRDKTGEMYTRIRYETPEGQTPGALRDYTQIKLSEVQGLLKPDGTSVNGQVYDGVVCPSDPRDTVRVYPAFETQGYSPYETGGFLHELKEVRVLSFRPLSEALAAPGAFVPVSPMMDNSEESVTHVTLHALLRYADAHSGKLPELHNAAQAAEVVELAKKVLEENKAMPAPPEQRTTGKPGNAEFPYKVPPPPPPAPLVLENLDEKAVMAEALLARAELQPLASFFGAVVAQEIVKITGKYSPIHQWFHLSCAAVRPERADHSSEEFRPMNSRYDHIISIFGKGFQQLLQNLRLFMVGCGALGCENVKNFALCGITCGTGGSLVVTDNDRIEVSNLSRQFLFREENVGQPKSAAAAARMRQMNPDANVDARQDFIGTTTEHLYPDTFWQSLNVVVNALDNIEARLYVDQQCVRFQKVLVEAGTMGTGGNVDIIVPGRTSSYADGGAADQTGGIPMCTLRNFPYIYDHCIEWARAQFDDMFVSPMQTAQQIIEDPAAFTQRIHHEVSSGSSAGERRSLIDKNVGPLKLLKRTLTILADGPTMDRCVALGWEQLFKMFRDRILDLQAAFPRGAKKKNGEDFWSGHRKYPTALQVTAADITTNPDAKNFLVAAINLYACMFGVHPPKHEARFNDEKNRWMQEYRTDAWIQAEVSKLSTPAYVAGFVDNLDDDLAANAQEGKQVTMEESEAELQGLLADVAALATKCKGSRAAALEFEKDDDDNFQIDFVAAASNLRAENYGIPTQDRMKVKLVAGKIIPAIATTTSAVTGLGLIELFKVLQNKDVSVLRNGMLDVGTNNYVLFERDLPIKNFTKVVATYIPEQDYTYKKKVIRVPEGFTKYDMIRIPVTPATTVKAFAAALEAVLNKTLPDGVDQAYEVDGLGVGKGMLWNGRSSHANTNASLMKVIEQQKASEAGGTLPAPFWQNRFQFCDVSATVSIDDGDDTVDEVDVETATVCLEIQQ

[3] = biological target: AMP-activated protein kinase, AMPK (Homo sapiens) (UniProt P54646+O43741+P54619+Q9UGJ0+Q9Y478+Q13131+Q9UGI9); assay: AMP-dependent Kinase enzyme assay. An in vitro enzyme assay that detects ADP turnover that is directly proportional to AMPK activity. This uses naive AMPK that is activated during the assay with MK-8722; format: functional; conditions: 30 µM
[4] = biological target: Sialic acid-binding Ig-like lectin 9 (Homo sapiens) (UniProt Q9Y336); assay: Hs-Siglec9 ALPHAscreen SOP 20170721; conditions: 10 µM
Trypanosoma cruzi = assay: Trypanosoma cruzi phosphomannomutase and mannose-1-phosphate guanylyltransferase assay; format: functional; conditions: 10 µM
[5] = biological target: T2, Arginase-2, mitochondrial (Homo sapiens) (UniProt P78540); assay: in vitro enzyme assay to detect the production of urea directly proportional to the activity of Arginase II; format: functional; conditions: 33.3 µM; note: in the data most compounds retested in dose-response had high values
T2 sequence (whole entry): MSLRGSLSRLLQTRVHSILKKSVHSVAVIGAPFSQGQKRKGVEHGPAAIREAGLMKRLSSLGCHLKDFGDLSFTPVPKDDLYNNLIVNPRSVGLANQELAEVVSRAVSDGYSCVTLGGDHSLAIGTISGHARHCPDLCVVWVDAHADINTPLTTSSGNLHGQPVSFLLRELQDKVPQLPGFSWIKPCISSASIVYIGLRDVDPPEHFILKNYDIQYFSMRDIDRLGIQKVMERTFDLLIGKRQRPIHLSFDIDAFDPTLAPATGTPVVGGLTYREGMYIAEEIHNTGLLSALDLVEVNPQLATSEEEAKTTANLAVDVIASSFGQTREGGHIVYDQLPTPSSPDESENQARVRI

[6] = biological target: T3, Proteasome subunit beta (Trypanosoma cruzi) (UniProt O96673); assay: Trypanosoma cruzi proteasome chymotrypsin-like activity (TcProtChymo) assay.; note: in the data most compounds retested in dose-response had high values; format: functional; conditions: 9.37 µM
T3 sequence (whole entry): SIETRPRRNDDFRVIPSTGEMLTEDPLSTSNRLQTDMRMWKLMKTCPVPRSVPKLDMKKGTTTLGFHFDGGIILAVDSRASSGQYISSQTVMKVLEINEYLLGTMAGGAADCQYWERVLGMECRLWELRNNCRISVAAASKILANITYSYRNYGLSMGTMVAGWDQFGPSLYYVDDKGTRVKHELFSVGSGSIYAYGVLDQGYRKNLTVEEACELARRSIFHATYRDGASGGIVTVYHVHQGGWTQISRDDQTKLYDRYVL

Homo sapiens = organism: Homo sapiens; assay: To identify inhibition of the IFN signalling (Jak-Stat) pathway via expression of an eGFP reporter gene under the control of an IFN-stimulated response element (ISRE) containing MxA promoter.; format: functional; conditions: 30 µM
[7] = biological target: T4, Tyrosyl-tRNA synthetase, putative (Trypanosoma cruzi (strain CL Brener)) (UniProt Q4DSP6); assay: Trypanosoma cruzi tyrosyl tRNA synthetase (TcYRS) _High Tyrosine SOP; format: functional; conditions: 30 µM; note: in the data most compounds retested in dose-response had high values
T4 sequence (whole entry): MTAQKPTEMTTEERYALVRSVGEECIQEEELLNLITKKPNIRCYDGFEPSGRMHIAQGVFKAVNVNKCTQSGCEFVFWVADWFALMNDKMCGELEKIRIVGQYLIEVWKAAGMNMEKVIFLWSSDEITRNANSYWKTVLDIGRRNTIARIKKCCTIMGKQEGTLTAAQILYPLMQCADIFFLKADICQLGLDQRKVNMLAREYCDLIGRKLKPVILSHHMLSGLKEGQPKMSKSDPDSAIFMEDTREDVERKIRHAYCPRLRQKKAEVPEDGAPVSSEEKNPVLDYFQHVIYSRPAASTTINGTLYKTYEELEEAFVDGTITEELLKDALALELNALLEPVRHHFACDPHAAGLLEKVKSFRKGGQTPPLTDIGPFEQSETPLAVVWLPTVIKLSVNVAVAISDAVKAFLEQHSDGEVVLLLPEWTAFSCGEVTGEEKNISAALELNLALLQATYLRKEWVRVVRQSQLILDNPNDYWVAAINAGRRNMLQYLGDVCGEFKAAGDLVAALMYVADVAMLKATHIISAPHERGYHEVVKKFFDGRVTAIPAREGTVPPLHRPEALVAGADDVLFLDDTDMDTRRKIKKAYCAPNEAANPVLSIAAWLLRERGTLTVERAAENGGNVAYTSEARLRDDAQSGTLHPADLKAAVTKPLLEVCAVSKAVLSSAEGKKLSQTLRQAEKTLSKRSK

[8] = biological target: T4, Tyrosyl-tRNA synthetase, putative (Trypanosoma cruzi (strain CL Brener)); assay: Trypanosoma cruzi tyrosyl tRNA synthetase (TcYRS) SOP; format: functional; conditions: 30 µM
[9] = biological target: Chromo domain-containing protein 1 (Saccharomyces cerevisiae (strain ATCC 204508 / S288c) (Baker's yeast)) (UniProt P32657); assay: ScCHD-1 Enzyme Inhibition Assay; format: functional; conditions: 30 µM; note: in the data most compounds retested in dose-response had high values
Chromo domain-containing protein 1 (Saccharomyces cerevisiae (strain ATCC 204508 / S288c) (Baker's yeast)), sequence (P32657 whole entry, the tested form may be a part): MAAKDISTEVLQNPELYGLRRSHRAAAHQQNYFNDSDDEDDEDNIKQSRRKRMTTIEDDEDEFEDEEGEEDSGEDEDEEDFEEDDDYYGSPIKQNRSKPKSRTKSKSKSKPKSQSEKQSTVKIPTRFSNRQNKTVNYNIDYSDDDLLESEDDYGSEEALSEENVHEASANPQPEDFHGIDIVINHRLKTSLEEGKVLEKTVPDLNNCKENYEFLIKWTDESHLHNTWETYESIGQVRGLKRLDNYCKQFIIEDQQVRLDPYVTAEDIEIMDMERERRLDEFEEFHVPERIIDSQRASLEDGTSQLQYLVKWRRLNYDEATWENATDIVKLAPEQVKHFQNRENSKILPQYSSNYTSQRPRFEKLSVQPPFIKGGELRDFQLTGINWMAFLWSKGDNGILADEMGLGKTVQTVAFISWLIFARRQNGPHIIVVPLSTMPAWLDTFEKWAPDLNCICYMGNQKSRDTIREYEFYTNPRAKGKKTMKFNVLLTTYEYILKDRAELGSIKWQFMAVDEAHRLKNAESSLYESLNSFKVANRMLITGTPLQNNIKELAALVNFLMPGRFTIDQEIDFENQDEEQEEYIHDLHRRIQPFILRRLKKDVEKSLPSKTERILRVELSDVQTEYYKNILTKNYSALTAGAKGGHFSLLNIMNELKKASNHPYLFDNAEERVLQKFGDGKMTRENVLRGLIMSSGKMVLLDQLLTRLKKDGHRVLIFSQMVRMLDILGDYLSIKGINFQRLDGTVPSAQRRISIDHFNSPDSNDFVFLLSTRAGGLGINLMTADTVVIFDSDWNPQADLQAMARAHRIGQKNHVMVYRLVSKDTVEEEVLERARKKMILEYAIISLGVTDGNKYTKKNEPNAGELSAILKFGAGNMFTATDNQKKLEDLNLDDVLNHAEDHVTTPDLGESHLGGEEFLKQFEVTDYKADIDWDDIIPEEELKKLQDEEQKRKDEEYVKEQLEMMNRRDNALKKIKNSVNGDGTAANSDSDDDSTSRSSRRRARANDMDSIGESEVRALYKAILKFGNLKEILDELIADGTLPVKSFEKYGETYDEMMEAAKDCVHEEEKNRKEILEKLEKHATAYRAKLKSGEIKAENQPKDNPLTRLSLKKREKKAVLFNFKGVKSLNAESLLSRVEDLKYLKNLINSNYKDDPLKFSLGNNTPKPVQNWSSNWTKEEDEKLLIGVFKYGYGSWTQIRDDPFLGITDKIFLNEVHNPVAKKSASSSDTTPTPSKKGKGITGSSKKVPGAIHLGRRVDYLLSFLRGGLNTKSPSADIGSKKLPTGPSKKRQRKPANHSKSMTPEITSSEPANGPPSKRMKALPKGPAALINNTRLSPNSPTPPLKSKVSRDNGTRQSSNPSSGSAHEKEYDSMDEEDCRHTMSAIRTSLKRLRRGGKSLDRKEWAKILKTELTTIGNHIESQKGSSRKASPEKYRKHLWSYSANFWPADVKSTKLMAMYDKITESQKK

Protein translocase subunit SecA (Escherichia coli (strain K12)), sequence (P10408 whole entry): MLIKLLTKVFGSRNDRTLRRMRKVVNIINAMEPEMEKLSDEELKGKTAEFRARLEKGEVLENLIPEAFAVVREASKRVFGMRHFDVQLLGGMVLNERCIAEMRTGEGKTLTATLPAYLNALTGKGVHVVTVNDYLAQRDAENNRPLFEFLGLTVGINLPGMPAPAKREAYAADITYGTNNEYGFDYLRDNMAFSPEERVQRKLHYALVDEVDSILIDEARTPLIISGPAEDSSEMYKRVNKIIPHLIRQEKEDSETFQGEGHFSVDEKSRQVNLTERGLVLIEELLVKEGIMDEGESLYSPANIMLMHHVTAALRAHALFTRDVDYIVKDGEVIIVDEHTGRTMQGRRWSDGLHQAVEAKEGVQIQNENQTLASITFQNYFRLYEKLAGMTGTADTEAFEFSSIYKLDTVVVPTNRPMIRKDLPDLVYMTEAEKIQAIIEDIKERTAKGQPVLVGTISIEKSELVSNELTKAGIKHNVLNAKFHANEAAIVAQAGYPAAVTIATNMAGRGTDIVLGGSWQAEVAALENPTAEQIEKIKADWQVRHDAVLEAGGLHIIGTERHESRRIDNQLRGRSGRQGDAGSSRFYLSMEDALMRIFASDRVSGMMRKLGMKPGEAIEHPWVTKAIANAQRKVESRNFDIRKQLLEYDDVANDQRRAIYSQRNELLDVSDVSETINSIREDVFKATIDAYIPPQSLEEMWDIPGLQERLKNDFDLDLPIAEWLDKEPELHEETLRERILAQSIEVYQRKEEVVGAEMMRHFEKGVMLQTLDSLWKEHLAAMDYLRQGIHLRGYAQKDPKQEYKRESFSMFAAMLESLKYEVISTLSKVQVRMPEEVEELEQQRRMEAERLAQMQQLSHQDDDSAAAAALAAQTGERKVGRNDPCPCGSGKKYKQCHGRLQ
Sialic acid-binding Ig-like lectin 9 (Homo sapiens), sequence (Q9Y336 whole entry): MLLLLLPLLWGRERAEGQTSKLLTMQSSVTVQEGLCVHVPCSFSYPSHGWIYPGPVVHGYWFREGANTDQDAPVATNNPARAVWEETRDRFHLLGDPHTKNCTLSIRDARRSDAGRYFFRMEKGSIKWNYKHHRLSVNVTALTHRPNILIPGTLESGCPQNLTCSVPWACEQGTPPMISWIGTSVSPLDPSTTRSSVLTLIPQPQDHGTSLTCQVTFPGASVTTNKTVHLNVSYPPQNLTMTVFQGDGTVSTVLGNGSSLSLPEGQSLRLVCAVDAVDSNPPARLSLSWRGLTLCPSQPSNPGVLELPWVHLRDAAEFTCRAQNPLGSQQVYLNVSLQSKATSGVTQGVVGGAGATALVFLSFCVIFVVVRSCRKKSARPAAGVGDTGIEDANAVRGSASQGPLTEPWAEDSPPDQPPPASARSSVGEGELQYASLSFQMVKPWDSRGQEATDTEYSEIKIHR

Row | SMILES | Percent Effect [1] | Percent Effect [2] | Percent Effect [3] | Percent Effect [4] | Percent Effect (Trypanosoma cruzi) | Percent Effect [5] | Percent Effect [6] | Percent Effect (Homo sapiens) | Percent Effect [7] | Percent Effect [8] | Percent Effect [9]
1 | Cn1cccc1CCC(=O)N1CCC2(CC1)c1ccccc1CC2O (configuration not stated) | 0.249% | 13% | -1.66% | 10.8% | 4.23% | -38.6% | 20.6% | 21.3% | 11.8% | 16.1% | 5.42%
2 | CCN(CC1CCOC1)C(=O)c1ccccc1NS(=O)(=O)CC (configuration not stated) | -5.12% | 7.89% | -0.433% | -1.92% | 1.03% | -1.08% | 6.34% | -2.41% | 7.39% | 18.5% | -4.83%
3 | COc1ncccc1CNC(=O)NC1CCOc2ccccc21 (configuration not stated) | -3.57% | 5.41% | -0.164% | 13.2% | 5.48% | 0.185% | -4.85% | 10.6% | 0% | 13.4% | -3.69%
4 | COCC(=O)N1CCC(c2nc3ccc(-c4ccccc4)cn3n2)CC1 | 1.49% | -153% | 4.81% | 3.2% | -1.19% | 4.79% | 13.4% | 15.6% | 0% | 3.7% | -1.08%
5 | Cc1cnc(CN2CCCC(c3cc(C(N)=O)[nH]n3)C2)o1 (configuration not stated) | 1.3% | 24.3% | -15.7% | -4.2% | 0.472% | -16.8% | 17.1% | -3.25% | 5.42% | 18.5% | -9.23%
6 | Cc1ncsc1C(=O)Nc1cccc(OCC(F)F)n1 | -4.44% | 2.63% | 10.6% | 1.18% | -4.19% | -8.28% | 22.5% | 31.7% | 3.19% | 7.79% | -0.476%
7 | c1csc(-c2nc(CNC3CCc4ncnn4C3)co2)c1 (configuration not stated) | -3.96% | 7.79% | -1.01% | 1.84% | -5.24% | 2.13% | 4.22% | 20.4% | 2.91% | 9.76% | -4.74%
8 | COc1ccc(C(C)=O)c(OCC(=O)NC(C)c2ccc(F)cc2)c1 (configuration not stated) | -0.739% | 10.8% | -5.53% | 8.21% | 5.77% | 23.6% | 9.19% | -11.8% | 0% | 11.1% | -6.76%
9 | Cc1cc2n(n1)CC(CNCc1cnn(-c3ccccc3)c1)CN2 (configuration not stated) | 2.28% | 5.26% | -10.4% | 1.3% | 2.26% | 4.21% | 13.9% | 15.7% | 12.2% | 12.2% | -7.16%
10 | Cc1cccc(-n2cc(C(=O)N3CCn4c(C)nnc4C3)nn2)c1 | -9.19% | -2.74% | 2.62% | 0.154% | -4.17% | -8.38% | 3% | 21.1% | 3.12% | 1.24% | 0.00385%
11 | O=C(NCCOc1ccc2c(c1)OCO2)C1CC(=O)N(CC2CC2)C1 (configuration not stated) | -2.83% | 18.4% | 1.65% | -9.9% | 6.82% | 0% | 9.56% | -20.7% | 6.4% | 23.5% | -7.44%
12 | O=S(=O)(NCC1CCN(c2cnccn2)CC1)c1c(F)cccc1F | 0.613% | 5.2% | -0.808% | -3.89% | -5.82% | 9.68% | 5.74% | 8.19% | 3.17% | 6.41% | -7.48%
13 | O=C1CC2(CCCCC2)CC(=O)N1CC(O)COCc1ccc(Cl)cc1 (configuration not stated) | -4.15% | -10.8% | -0.127% | -2.3% | -1.66% | -0.744% | -2.66% | 2.65% | -2.15% | -6.17% | 6.87%
14 | COc1cccc2cc(CNCc3ccnc(N4CCOCC4)c3)oc12 | -5.63% | 0% | -16.9% | 3.48% | -6.7% | -6.41% | 10.6% | 26.6% | 1.48% | -11.1% | 3.15%
15 | CCNc1cc2c(nn1)CCN(C(=O)c1ccc(NC3CC3)nc1)C2 | -3.24% | 0% | -3.65% | 11.3% | 3.38% | 1.15% | 2.67% | 6.81% | 5.39% | 9.76% | 1.67%
16 | c1ccc(CCCN2CC(n3cccn3)C2)cc1 | 0.15% | 2.7% | -2.18% | -4.46% | 5.48% | -2.03% | 14.7% | 25.9% | 7.92% | 23.2% | -5.99%
17 | CN(C)CC1CSCCCN1C(=O)c1ccc(=O)[nH]c1 (configuration not stated) | -6.61% | 2.6% | 6.1% | 5.73% | -5.82% | 0.645% | 7.66% | 0.342% | -1.06% | 3.85% | -3.68%
18 | COCC1CN(C(=O)c2cccn2C)Cc2nccn2C1 (configuration not stated) | -0.683% | 10.7% | 12.7% | -7.24% | -5.32% | 1.63% | 13.8% | 10.6% | 2.13% | 11.5% | -4.6%
19 | O=C(c1cncc(N2CCC(O)(CO)CC2)n1)N1CCCC1 | -4.63% | 5.33% | -3.65% | 8.86% | 6.72% | 0% | 16.9% | -11.2% | 9.29% | 18.5% | -7.99%
20 | COc1cccc(C(=O)Nc2cc(CC(C)C)nn2C)c1 | -4.81% | -5.2% | -7.56% | 6.82% | 6.74% | -6.41% | 3.04% | 11% | 4.85% | 14.6% | -5.36%
21 | COCc1cc(NCc2cc(F)ccc2F)n2nccc2n1 | -3.49% | -2.74% | -7.06% | 1.05% | -5.68% | 2.27% | 5.15% | 15.9% | 2.15% | 7.5% | -6.68%
22 | CC(C)Nc1nc2c(cc1C(=O)N(C)C)CCNCC2 | -4.01% | 16% | 4.22% | 9.77% | -0.772% | -24.6% | 5.47% | -7.58% | 0% | -7.5% | -4.61%
